# Test results as given in PubChem BioAssay (EPA / NIEHS).
# The source made the active and inactive calls. Rule for the calls: active = hit-call score of the fitted dose curve at least 0.9, where 1 is the maximum; inactive = score below 0.9.
# System: not listed separately
# Assay: ATG_GLI_CIS: Attagene CIS-FACTORIAL HepG2 Assay for human Zinc Finger Protein GLI1 (AID 2282945)
# Conditions: HepG2, Attagene cis-factorial reporter mRNA, GLI element; actives raise or lower the signal
# Procedure, shortened: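 Transiently transfected HepG2 cells report endogenous transcription factor activity via cis-element-driven reporter units. After 24 h compound exposure, reporter mRNA was measured by RT-PCR with capillary electrophoresis; bidirectional fitting against DMSO baseline.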
row,SMILES,outcome
1,CCC(C)c1cc(C(C)(C)C)cc(-n2nc3ccccc3n2)c1O (configuration not stated),inactive
2,CC1(C)C(=O)NC(=O)NC1=O,inactive
3,c1ccc(P(c2ccccc2)c2ccccc2)cc1,inactive
4,N#Cc1cccc(C#N)c1,inactive
5,O=C1Nc2ccc(Cl)cc2C(c2ccccc2)=NC1O (configuration not stated),inactive
6,N#CC(c1ccccc1)c1ccccc1,inactive
7,C[N+](C)=CCl,inactive

# Biological target: Bile acid receptor (Homo sapiens) (UniProt Q96RI1)
# Sequence (Q96RI1 whole entry, looked up): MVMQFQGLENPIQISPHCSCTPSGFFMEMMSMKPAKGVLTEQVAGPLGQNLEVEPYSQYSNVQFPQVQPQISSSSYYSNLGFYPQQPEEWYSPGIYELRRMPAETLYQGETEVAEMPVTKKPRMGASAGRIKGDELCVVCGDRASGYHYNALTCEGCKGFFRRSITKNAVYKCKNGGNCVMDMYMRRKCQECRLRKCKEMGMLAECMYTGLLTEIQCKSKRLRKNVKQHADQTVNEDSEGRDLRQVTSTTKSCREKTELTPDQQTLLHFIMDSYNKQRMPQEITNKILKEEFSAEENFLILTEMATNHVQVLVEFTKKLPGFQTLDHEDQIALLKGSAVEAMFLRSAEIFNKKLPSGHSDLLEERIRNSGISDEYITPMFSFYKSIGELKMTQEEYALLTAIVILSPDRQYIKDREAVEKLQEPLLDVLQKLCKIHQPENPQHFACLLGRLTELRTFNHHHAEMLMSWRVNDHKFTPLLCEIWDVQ
# Assay: ATG_IR1_CIS: Attagene CIS-FACTORIAL HepG2 Assay for human Nuclear Receptor Subfamily 1 Group H Member 4 (NR1H4), IR1 submotif (AID 2282946)
# Conditions: IR1 reporter transcription, actives raise or lower the signal
# Procedure, shortened: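 Fluorescence of capillary-separated, HpaI-digested RT-PCR reporter products gave IR1-element mRNA induction in HepG2 cells 24 h after dosing. Endogenous transcription factors drove the cis-regulated reporters; activity was fitted bidirectionally against DMSO.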
SMILES,AC50,outcome
O=C1C(Cl)=C(Cl)C(=O)C(Cl)=C1Cl,72.4 µM (active),–
N#CCCCCC#N,–,inactive
O=C(NCNC(=O)NC1C(=O)NC(=O)N1CO)NC1C(=O)NC(=O)N1CO (configuration not stated),–,inactive
[N-]=[N+]=CC(=O)OC[C@H](N)C(=O)O,–,inactive
COCC(=O)N(c1c(C)cccc1C)N1CCOC1=O,–,inactive
CC(C)CCCCCCCOP(=O)(Oc1ccccc1)Oc1ccccc1,–,inactive
C=COCCCl,–,inactive
CC(Cc1ccc(C(C)(C)C)cc1)CN1C[C@@H](C)O[C@@H](C)C1 (some centres not stated),–,inactive
CCC[N+](=O)[O-],–,inactive
CC(C)(O)C#N,–,inactive
CCCCCc1cc(O)cc(O)c1,155 µM (active),–
c1ccc(Nc2ccc3ccccc3c2)cc1,–,inactive
ClC1=C(Cl)[C@]2(Cl)[C@@H]3[C@@H](Cl)[C@H](Cl)C[C@@H]3[C@@]1(Cl)C2(Cl)Cl,–,inactive
O=S(=O)(c1ccccc1)c1ccccc1,–,inactive
CCC(C)c1cc(C(C)(C)C)cc(-n2nc3ccccc3n2)c1O (configuration not stated),–,inactive
N#CC(c1ccccc1)c1ccccc1,–,inactive

# System: not listed separately
# Assay: ATG_GRE_CIS: Attagene CIS-FACTORIAL HepG2 Assay for human Glucocorticoid Response Elements (GRE) (AID 2282947)
# Conditions: HepG2 GRE cis-reporter, Attagene multiplex mRNA; actives raise or lower the signal
# Procedure, shortened: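 Fluorescence intensity of reporter-specific cDNA fragments, separated by capillary electrophoresis, provides the signal. Constructs carry cis-regulating promoters in transiently transfected HepG2 liver cells; 24 h incubation; fitting is bidirectional against DMSO.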
row,SMILES,outcome
1,O=C1C(Cl)=C(Cl)C(=O)C(Cl)=C1Cl,inactive
2,N#CCCCCC#N,inactive
3,CC1CCC(=O)O1 (configuration not stated),inactive
4,COc1cc(OC)c(OC)cc1C=O,inactive
5,CC(C)c1ccc(O)cc1,inactive
6,CC(C)(c1cc(Cl)c(O)c(Cl)c1)c1cc(Cl)c(O)c(Cl)c1,inactive
7,O=C(NCNC(=O)NC1C(=O)NC(=O)N1CO)NC1C(=O)NC(=O)N1CO (configuration not stated),inactive
8,CC(C)CCCCCCCOP(=O)(Oc1ccccc1)Oc1ccccc1,inactive
9,CCC1CCC(=O)O1 (configuration not stated),inactive
10,C=COCCCl,inactive
11,C=CCN(CC=C)C(=O)C(Cl)Cl,inactive
12,CC[N+](=O)[O-],inactive
13,CC(Cc1ccc(C(C)(C)C)cc1)CN1C[C@@H](C)O[C@@H](C)C1 (some centres not stated),inactive
14,CCOC(=O)N(C)N=O,inactive
15,O=CNC(N1CCN(C(NC=O)C(Cl)(Cl)Cl)CC1)C(Cl)(Cl)Cl (configuration not stated),inactive
16,CC(C)C#N,inactive
17,S=c1[nH]c2ccccc2[nH]1,inactive
18,c1ccc(Nc2ccc3ccccc3c2)cc1,inactive
19,Cc1ccc(OP(=O)(Oc2ccc(C)cc2)Oc2ccc(C)cc2)cc1 (tested in a mixture with another compound),inactive
20,ClC1=C(Cl)[C@]2(Cl)[C@@H]3[C@@H](Cl)[C@H](Cl)C[C@@H]3[C@@]1(Cl)C2(Cl)Cl,inactive
21,CCC(C)c1cc(C(C)(C)C)cc(-n2nc3ccccc3n2)c1O (configuration not stated),inactive
22,CC1(C)C(=O)NC(=O)NC1=O,inactive
23,CC(=O)/C=C/c1ccccc1,inactive
24,c1ccc(P(c2ccccc2)c2ccccc2)cc1,inactive
25,CCOC(=O)COc1ccc(Cl)cc1Cl,inactive
26,CCN(CC)C(=S)S,inactive
27,N#Cc1cccc(C#N)c1,inactive
28,N#CC(c1ccccc1)c1ccccc1,inactive
29,C[N+](C)=CCl,inactive

# System: not listed separately
# Assay: ATG_ISRE_CIS: Attagene CIS-FACTORIAL HepG2 Assay for human Interferon Regulatory Factor 1 (IRF1) binding to an Interferon-Stimulated Response Element (ISRE) (AID 2282948)
# Conditions: HepG2 ISRE cis-reporter (Attagene), mRNA transcription readout; actives raise or lower the signal
# Procedure, shortened: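 Signal reflects induction or loss of ISRE-linked reporter mRNA in transiently transfected HepG2 cells after a 24 h treatment, detected by fluorescent RT-PCR fragments on capillary electrophoresis and normalised to DMSO.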
SMILES,outcome,AC50
O=C1C(Cl)=C(Cl)C(=O)C(Cl)=C1Cl,inactive,–
N#CCCCCC#N,inactive,–
CC1CCC(=O)O1 (configuration not stated),inactive,–
COc1cc(OC)c(OC)cc1C=O,inactive,–
CC(C)c1ccc(O)cc1,inactive,–
C[N+](C)(C)CC(=O)[O-],inactive,–
CC(C)(c1cc(Cl)c(O)c(Cl)c1)c1cc(Cl)c(O)c(Cl)c1,–,47.2 µM (active)
O=C(NCNC(=O)NC1C(=O)NC(=O)N1CO)NC1C(=O)NC(=O)N1CO (configuration not stated),inactive,–
[N-]=[N+]=CC(=O)OC[C@H](N)C(=O)O,inactive,–
COCC(=O)N(c1c(C)cccc1C)N1CCOC1=O,inactive,–
CC(C)CCCCCCCOP(=O)(Oc1ccccc1)Oc1ccccc1,inactive,–
CCC1CCC(=O)O1 (configuration not stated),inactive,–
C=COCCCl,inactive,–
C=CCN(CC=C)C(=O)C(Cl)Cl,inactive,–
CC[N+](=O)[O-],inactive,–
CC(Cc1ccc(C(C)(C)C)cc1)CN1C[C@@H](C)O[C@@H](C)C1 (some centres not stated),inactive,–
[Cl-].[Cl-].[Cl-].[Yb+3],inactive,–
CCOC(=O)N(C)N=O,inactive,–
O=CNC(N1CCN(C(NC=O)C(Cl)(Cl)Cl)CC1)C(Cl)(Cl)Cl (configuration not stated),inactive,–
CCC[N+](=O)[O-],inactive,–

SMILES,outcome,AC50
CC(C)(O)C#N,inactive,–
CC(C)C#N,inactive,–
S=c1[nH]c2ccccc2[nH]1,inactive,–
CCCCCc1cc(O)cc(O)c1,inactive,–
c1ccc(Nc2ccc3ccccc3c2)cc1,inactive,–
CSc1nc(N=[N+]=[N-])nc(NC(C)C)n1,inactive,–
CC=Cc1ccc2c(c1)OCO2,inactive,–
Cc1ccc(OP(=O)(Oc2ccc(C)cc2)Oc2ccc(C)cc2)cc1 (tested in a mixture with another compound),–,100 µM (active)
ClC1=C(Cl)[C@]2(Cl)[C@@H]3[C@@H](Cl)[C@H](Cl)C[C@@H]3[C@@]1(Cl)C2(Cl)Cl,inactive,–
O=S(=O)(c1ccccc1)c1ccccc1,inactive,–
CCC(C)c1cc(C(C)(C)C)cc(-n2nc3ccccc3n2)c1O (configuration not stated),inactive,–
CC1(C)C(=O)NC(=O)NC1=O,inactive,–
CC(=O)/C=C/c1ccccc1,–,100 µM (active)
c1ccc(P(c2ccccc2)c2ccccc2)cc1,inactive,–
CCOC(=O)COc1ccc(Cl)cc1Cl,inactive,–
CCN(CC)C(=S)S,inactive,–
N#Cc1cccc(C#N)c1,inactive,–
O=C1Nc2ccc(Cl)cc2C(c2ccccc2)=NC1O (configuration not stated),inactive,–
N#CC(c1ccccc1)c1ccccc1,inactive,–
C[N+](C)=CCl,inactive,–
